Measurements as given in PubChem BioAssay (NCATS).
Results filed as inconclusive are left out. Entries that show only a call come without a potency. The source made the active and inactive calls. Unless noted, calls follow the shape of the dose curve; as a rule, active = well fitted curve in the direction sought with a large enough effect in the repeat runs; inconclusive = weak or mixed curves; inactive = no such curve, though single readings can be large; an effect the other way counts as inactive or inconclusive.

molecular target: Calcium and integrin-binding protein 1 (Homo sapiens) (UniProt Q99828); assay: Primary qHTS for Identification of Calcium Integrin Binding Protein 1 (CIB1) Competitor (AID 1508620; active = well fitted curve in the direction sought with a large enough effect; an effect the other way counts as inactive or inconclusive;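 also: GST tagged CIB1 binding a fluorescein labelled alphaIIb integrin peptide tracer; top concentration of the series differs between compounds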); settings: CIB1-GST / FITC-alphaIIb peptide fluorescence polarization; series mostly up to 114 µM
Summary of the method: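 CIB1-GST (1 uM final) and compound incubated 15 min at room temperature before adding FITC-alphaIIb peptide tracer (100 nM final). Competition for binding read by fluorescence polarization (ex 480, em 540) after another 15 min at room temperature.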

Chain of Calcium and integrin-binding protein 1 (Homo sapiens) (Q99828 whole entry, looked up): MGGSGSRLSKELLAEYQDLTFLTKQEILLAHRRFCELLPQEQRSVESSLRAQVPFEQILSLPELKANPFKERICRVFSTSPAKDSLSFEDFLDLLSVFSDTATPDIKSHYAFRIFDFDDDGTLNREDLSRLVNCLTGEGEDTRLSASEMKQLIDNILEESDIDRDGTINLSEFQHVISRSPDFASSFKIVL

Compound	Potency
Nc1nc(O)c(C2=C3C(=Nc4ccccc43)C(=O)NCC2)[nH]1	inactive
O=C(Nc1ccc(-c2ccnc(Nc3ccc(N4CCOCC4)cc3)n2)cc1)C1CCCN1 (centres undefined)	inactive
CCOc1cn(-c2ccc(F)cc2C)nc1C(=O)Nc1ccc(Oc2ccnc3cc(OC)c(OC)cc23)c(F)c1	inactive
COC(=O)c1ccc2c(c1)nc(NC(=O)c1ccccc1)n2CCCc1ccccc1	inactive
COc1ccc(C(=O)Nc2c(Cl)cncc2Cl)cc1OC1CCCC1	inactive
O=c1[nH]c2ccc(C#CCN3CCC(Cc4ccccc4)CC3)cc2[nH]1	inactive
Cc1cc(F)ccc1-c1nc(NCCN=C(N)NC#N)nc2c1ccc(=O)n2-c1c(F)cccc1F	inactive
CC(C)c1ccc(NC(=O)Cn2cnc3c2c(=O)n(C)c(=O)n3C)cc1	inactive
Cc1[nH]cnc1C[C@H]1CCc2c(C)c3ccccc3n2C1=O	inactive
NCC1CCN(c2nccc(-c3ccc4ccccc4c3)n2)CC1	inactive
CCN1CCC[C@@H]1CNC(=O)c1ccc2c(c1)NC(=O)c1cccc(C)c1S2	inactive
COc1ccccc1N1CCN(CC[C@@](C)(C(=O)C2CCCCC2)c2ccccc2)CC1	inactive
Oc1ccc(-c2cnc3ccc(NCc4ccco4)nn23)cc1	inactive
Cc1[nH]c(/C=C2\C(=O)Nc3cc(-c4ccccc4)ccc32)c(C)c1CCC(=O)O	inactive
NS(=O)(=O)c1ccc(N2CCN(CC[C@@H]3OCCc4ccccc43)CC2)cc1	inactive

molecular target: Cytochrome P450 2D6 (Homo sapiens) (UniProt P10635); assay: Cytochrome P450 family 2 subfamily D member 6 (CYP2D6) small molecule antagonists: luciferase biochemical (cell-free) qHTS assay (AID 1645840); settings: P450-Glo CYP2D6 enzyme, luciferin luminescence, 1 h; series mostly up to 57.4 µM; also: nearly all actives have a fitted effect of over 55% in size; also: potency is read from the fitted curve at half-maximal effect
Summary of the method: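 P450-Glo luminescent screen: recombinant CYP2D6 enzyme–proluciferin substrate mix preincubated with compound 10 min at room temperature, then NADPH regeneration added for 1 h at room temperature. Detection reagent added for 20 min; luciferin light read as relative luminescence units.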

Chain of Cytochrome P450 2D6 (Homo sapiens) (P10635 whole entry, looked up): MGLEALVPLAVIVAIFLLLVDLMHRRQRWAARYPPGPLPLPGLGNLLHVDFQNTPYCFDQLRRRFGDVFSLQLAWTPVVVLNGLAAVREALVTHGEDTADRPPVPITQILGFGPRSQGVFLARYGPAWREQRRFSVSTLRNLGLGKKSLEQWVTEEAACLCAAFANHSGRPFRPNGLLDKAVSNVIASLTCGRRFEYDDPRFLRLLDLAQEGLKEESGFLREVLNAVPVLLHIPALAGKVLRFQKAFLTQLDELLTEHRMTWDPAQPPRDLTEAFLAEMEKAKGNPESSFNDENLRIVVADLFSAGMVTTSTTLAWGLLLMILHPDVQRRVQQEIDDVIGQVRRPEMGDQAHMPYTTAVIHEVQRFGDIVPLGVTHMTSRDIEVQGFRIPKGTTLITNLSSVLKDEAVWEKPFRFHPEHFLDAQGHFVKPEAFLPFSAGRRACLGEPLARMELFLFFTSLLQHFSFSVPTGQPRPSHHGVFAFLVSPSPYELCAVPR

Compound	Potency
CC1(C)Oc2ncnc(N)c2N=C1c1ccc(C23CCC(CC(=O)O)(CC2)CC3)cc1	inactive
O=C(NCCN1CCN(c2cccc3c2OCCO3)CC1)c1ccc(F)cc1	12 µM (active)
CC[C@H](C(=O)Nc1ccccc1N1CCCC1)c1ccccc1	9.52 µM (active)
O=c1cc(N2CCOCC2)nc2c3ccccc3ccn12	19 µM (active)
C#CCNCc1cc2cc(OCc3ccccc3)ccc2[nH]1	23.9 µM (active)
CC(C)NC(=O)COc1cccc(-c2nc(Nc3ccc4[nH]ncc4c3)c3ccccc3n2)c1	2.68 µM (active)
CC(C)(O)C(=O)N1CCN(c2ccc(C(F)(F)F)c(C3=C(c4c[nH]c5ccccc45)C(=O)NC3=O)c2)CC1	21.3 µM (active)
COc1cccc(N2CCN(C3=Nc4c(F)cccc4[C@H](CC(=O)O)N3c3cc(C(F)(F)F)ccc3OC)CC2)c1	inactive
O=c1[nH]c([C@@H]2CCCN2)nc2c1oc1ccc(Cl)cc12	inactive
COc1ccc([C@H](Cc2ccncc2)c2ccccc2)cc1OC1CCCC1	12 µM (active)
CCn1c(-c2nonc2N)nc2c(C#CCO)ncc(OCCCN)c21	inactive
O=P(O)(O)OC(CO)CO	inactive
Fc1ccc(CN2CCC(Nc3ccc(C(F)(F)F)nn3)CC2)cc1F	1.2 µM (active)
O=C(CN1C2=NCCN2c2ccccc21)c1ccc(-c2ccccc2)cc1	4.77 µM (active)
CNC(=O)c1ccc2c(c1)CCO[C@H]2CCN1CCN(c2ccc(OC)cc2)CC1	inactive
C=Cc1ccccc1	inactive
O=C(Nc1ccc(C(F)(F)F)cn1)N1CCN(c2ncccc2C(F)(F)F)CC1	inactive
CCCCCCCCCCCCCCCC(=O)OC/C=C(C)/C=C/C=C(C)/C=C/C1=C(C)CCCC1(C)C	inactive
COc1ccnc(CS(=O)c2nc3cc(OC(F)F)ccc3[nH]2)c1OC (centres undefined)	inactive
O=C(NC1CCC1)c1ccc(C#Cc2cccc(F)c2)nc1	inactive
CC[C@H]1CN(c2nc(N)c(C(N)=O)nc2Cl)CCN1C1CCN(Cc2ccc(Cl)cc2)CC1	12 µM (active)
Nc1nc(O)c(C2=C3C(=Nc4ccccc43)C(=O)NCC2)[nH]1	inactive
O=C(Nc1ccc(-c2ccnc(Nc3ccc(N4CCOCC4)cc3)n2)cc1)C1CCCN1 (centres undefined)	inactive
CCOc1cn(-c2ccc(F)cc2C)nc1C(=O)Nc1ccc(Oc2ccnc3cc(OC)c(OC)cc23)c(F)c1	inactive
COC(=O)c1ccc2c(c1)nc(NC(=O)c1ccccc1)n2CCCc1ccccc1	inactive
COc1ccc(C(=O)Nc2c(Cl)cncc2Cl)cc1OC1CCCC1	inactive
O=c1[nH]c2ccc(C#CCN3CCC(Cc4ccccc4)CC3)cc2[nH]1	0.338 µM (active)
Cc1cc(F)ccc1-c1nc(NCCN=C(N)NC#N)nc2c1ccc(=O)n2-c1c(F)cccc1F	19 µM (active)
CC(C)c1ccc(NC(=O)Cn2cnc3c2c(=O)n(C)c(=O)n3C)cc1	inactive
